What all share (assay): NCI-60 one-dose screen, 48 h (100 = growth as untreated, 0 = no growth, -100 = all killed)
What all share (settings): 10 µM

Assay [1] deals with SN12C renal.
In assay [2] the test system is UO-31 renal.
Assay [3] deals with TK-10 renal.
In assay [4] the test system is ACHN renal.
The test system of assay [5] is CAKI-1 renal.
For assay [6], the system named is A498 renal.
The test system of assay [7] is MOLT-4 leukemia.
The subject of assay [8] is SR leukemia.
Assay [9] has as its system CCRF-CEM leukemia.

This is part of a sample that, as a whole, favours compounds with a hit. Of some 83,000 tested, about 20% had one in any assay.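 Treatment: one concentration, 48 hours, 96-well format. Scoring: percent growth, with anything below 10 considered active.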 Unmarked numbers belong to inactive results. Active and inactive are the calls of the source.

On to `COc1ccc(-c2nc(-c3nc4cc(Cl)c(Cl)cc4[nH]3)c3ccccn23)cc1`, for which the growth is 81.8% in [1]; 36% in [2]; 2.57% (active) in [3]; 28.5% in [4]; 43.5% in assay [5]; 41.5% in [6]. Moreover, the growth in assay [7] was 77.3%; in assay [8], 45.6%.

For `FC(F)(F)c1ccc2nc(-c3nc(-c4ccccc4)n4ccccc34)[nH]c2c1`, the growth in assay [1] was 53%; in assay [2] it was 80.9%; in assay [3], 94.2%; in assay [4] it was 81.1%; in assay [5], 99.9%; in [6], 107%. The growth in [9] was 52%; in assay [7], 47.8%; in assay [8], 19.6%.

In the case of `O=C1OCC2=C1C(c1cccc(Cl)c1)c1cc3c(cc1N2CCO)CCC3` (stereo not given), the growth in assay [1] is 21.1%; in assay [2], 19%; in assay [3] it was 56.6%; in assay [4] it was 25.5%; in assay [5] it was 11.2%; in assay [6] it was -20.5% (active). Besides, the growth in assay [9] was 10.4%; in assay [7], 13.7%; in [8] it was 27.6%.

On to `CCCCCCCCCCCCCCCC(=O)OC1[C@@H](OC(=O)CCCCCCCCCCCCCCC)[C@@H](C(=O)N[C@@H](CCCCN)C(=O)OC)O[C@H]1n1cnc2c(=O)[nH]c(NC(=O)C(C)C)nc21` (stereo not given in full), for which the growth in assay [1] is 105%; in assay [2] it was 87.1%; in assay [3], 101%; in assay [4], 102%; in assay [5] it was 94%; in assay [6], 98.1%. In addition, the results for the growth in assay [9], in assay [7] and in assay [8] were 86%, 93.4% and 9.69% (active), respectively.

Regarding `Nc1ncnc2[nH]c(=O)[nH]c12`, the growth was 90.9% in assay [1]; 105% in [2]; 99.3% in [3]; 98.9% in assay [4]; 6.82% (active) in assay [5]; 128% in [6]. For the same molecule, the growth is 125% in assay [9], 138% in assay [7] and 26.1% in assay [8].

Regarding `O=C1Nc2ccc(Cl)cc2/C1=C\c1c(-c2ccc(Cl)cc2)nc2sc(C3CC3)nn12`, the growth is 75.7% in [1]; 63.7% in [2]; 52.9% in assay [3]; 44.4% in assay [4]; 45.7% in assay [5]; 14.9% in assay [6]. In addition, the growth in assay [9] was 93.6%; in assay [8], 44.2%.

For the molecule `COc1ccc2c(c1)O/C(=C\c1ccc([N+](=O)[O-])s1)C2=O`, the growth is 41.6% in assay [1]; 24% in assay [2]; 42.5% in assay [3]; 25.4% in assay [4]; 44.2% in [5]; 85.1% in [6]. Also, the growth in [9] was 10.1%; in [7], 10.7%; in [8], 12.1%.

On to `O=C1/C(=C\c2ccc(F)cc2)CN(C(=O)c2ccccc2)C/C1=C\c1ccc(F)cc1`, for which the growth in assay [1] is 14.1%; in [2], 38.7%; in assay [3] it was 79.7%; in assay [4] it was 24.3%; in assay [5], 21.3%; in assay [6], 52.3%. Besides, in assay [7], the growth is 4.36% (active).

Take `CN(C)c1ccc(/C=C/C=N/NC(=O)c2cc(O)c(O)c(O)c2)cc1`: the growth in assay [1] was 105%; in assay [2], 65.9%; in assay [3] it was 101%; in assay [4], 76.8%; in assay [5], 93.4%; in [6] it was 88.1%. Besides, the growth was 48% in assay [7] and 32.9% in assay [8].

`O=C(Nc1cccc(-n2cc(-c3ccncc3)c(-c3ccc(O)c(Cl)c3)n2)c1)Nc1cccc(C(F)(F)F)c1`: the growth is 10.3% in assay [1]; -9.43% (active) in [2]; -0.882% (active) in [3]; 8.15% (active) in assay [4]; -14.5% (active) in assay [5]; 76.6% in assay [6]. Further, the growth in assay [9] is -0.796% (active); in [7] it was -25% (active); in assay [8], -16.7% (active).

For `COc1ccc(/C=C/C(C)=N/OCC(=O)O)cc1`, the growth in assay [1] is 105%; in [2], 95.9%; in assay [3], 87.5%; in assay [4], 106%; in assay [5], 106%; in [6], 72.8%. Besides, the figures for the growth in assay [9], in assay [7] and in assay [8] were 95.7%, 86.8% and 93.4%, respectively.

With `COc1cc(Nc2ccnc(NCCNc3ccnc4cc(Cl)ccc34)n2)cc(OC)c1`, the growth in [1] is 52%; in assay [2], 37%; in [3] it was 48.3%; in assay [4], 30.7%; in assay [5], 40.8%; in assay [6], 39.9%. The growth in assay [7] is 15.3%.

On to `COc1ccc(Nc2nc3ccc(NC(=O)NC4CCCCC4)cc3[nH]c2=O)cc1`, for which the growth was 91.6% in assay [1]; 94.5% in assay [2]; 117% in assay [3]; 94.8% in assay [4]; 87.7% in [5]; 109% in assay [6]. The growth was 91.6% in assay [9] and 103% in [8].

As for `COc1cc(/C=C\c2cc(OC)c(OC)c(OC)c2)cc(NS(=O)(=O)c2ccc(Cl)cc2)c1OC`, the growth is 27.2% in [1]; 35.9% in [2]; 55.2% in assay [3]; 39% in [4]; 37.1% in assay [5]; -5.88% (active) in assay [6]. In addition, the growth in [9] is 14.6%; in [8] it was 14.4%.

With `Cn1c([N+](=O)[O-])cnc1/C=C1\Oc2ccccc2C1=O`, the growth in assay [1] is -18.2% (active); in [2], -39.3% (active); in assay [3], -28.8% (active); in assay [4] it was 3.1% (active); in [5] it was -23% (active); in [6], -3.16% (active). In addition, the growth is 2.77% (active) in [9] and 9.62% (active) in assay [8].

(Values after PubChem BioAssay (NCI).)
